This is an account of results in PubChem BioAssay (NCI).

Structures are written as SMILES. Several values for one entry are separate records, joined by “and”; a condition that tells them apart may be missing. Equal entries are not always repeated. This is part of a sample that, as a whole, favours compounds with a hit. Of some 83,000 tested, about 20% had one in any assay.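 Testing used 96-well plates and a 48-hour single-concentration exposure. Example: -40 means 40% of the starting cells died.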 Values without a mark were called inactive. Activity calls are given as the source filed them. Rule for the calls: active = growth percent below 10; inactive = the rest.

Common to all, as to test: NCI-60 one-dose screen, 48 h (100 = growth as untreated, 0 = no growth, -100 = all killed)
Assay [1] relates to SK-MEL-2 melanoma. The conditions noted are these: 10 µM unless noted.
Assay [2] relates to SN12C renal. The conditions noted are these: 10 µM unless noted.
Assay [3] deals with UO-31 renal. As to conditions: 10 µM unless noted.
Assay [4] relates to TK-10 renal. As to conditions: 10 µM unless noted.
Assay [5] relates to ACHN renal. The conditions noted are these: 10 µM unless noted.
For assay [6], the system named is CAKI-1 renal. As to conditions: 10 µM unless noted.
Assay [7] concerns A498 renal. As to conditions: 10 µM unless noted.
Assay [8] concerns CCRF-CEM leukemia. As to conditions: 10 µM.
Assay [9] has as its system MOLT-4 leukemia. As to conditions: 10 µM unless noted.
Assay [10] relates to SR leukemia. As to conditions: 10 µM unless noted.
In assay [11] the test system is RPMI-8226 leukemia. The conditions noted are these: 10 µM unless noted.
Assay [12] deals with OVCAR-8 ovarian. The conditions noted are these: 10 µM unless noted.
The subject of assay [13] is OVCAR-5 ovarian. The conditions noted are these: 10 µM unless noted.
The subject of assay [14] is IGROV1 ovarian. The conditions noted are these: 10 µM unless noted.
Assay [15] has as its system OVCAR-3 ovarian. As to conditions: 10 µM unless noted.
For assay [16], the system named is HS 578T breast. As to conditions: 10 µM unless noted.
Assay [17] concerns NCI/ADR-RES ovarian. The conditions noted are these: 10 µM unless noted.
For assay [18], the system named is EKVX NSCLC. The conditions noted are these: 10 µM.
In assay [19] the test system is SK-OV-3 ovarian. As to conditions: 10 µM unless noted.
The subject of assay [20] is OVCAR-4 ovarian. The conditions noted are these: 10 µM unless noted.

Consider `c1ccc(CNCCNCc2ccccc2)cc1`, for which the growth in assay [1] is 102%; in assay [2] it was 105%; in assay [3], 79.4%; in [4], 119%; in assay [5] it was 99.7%; in assay [6], 98.5%. In addition, the growth in assay [7] was 96.5%; in assay [8], 92.6%; in assay [9] it was 105%; in assay [10], 95.3%; in [11] it was 101%; in [12] it was 124%. Moreover, the growth in assay [13] is 102%; in assay [14] it was 120%; in assay [15], 121%; in assay [16], 114%; in assay [17], 112%.
For `N#CC(C#N)N=Nc1cc(Cl)ccc1Cl`, the growth in assay [1] was 85.6%; in assay [2], 103%; in [4], 105%; in assay [5], 94.1%; in assay [7], 110%; in [8], 94.7%. The growth was 92.4% in assay [9]; 106% in [10]; 95.2% in [11]; 90% in assay [12]; 97.4% in assay [13]; 106% in assay [15]. For the same compound, in [17], the growth was 112%.
On to `Nc1nc(N)c2[nH]cnc2n1`, for which the growth in assay [1] is 109%; in assay [18], 97.5%; in assay [2], 102%; in [3], 86.9%; in [4], 121%; in assay [5] it was 89.3%. Further, the growth in [6] was 84.6%; in assay [7] it was 109%; in [8] it was 98.2%; in assay [9], 92.6%; in [10], 93%; in [12] it was 70.4%. The growth was 90.3% in [13], 97.8% in [15], 114% in assay [16] and 87.3% in [17].
Take `Fc1ccc([I+]c2ccc(F)cc2)cc1`: the growth in assay [1] was 68.8%; in assay [2] it was 92.9%; in assay [3] it was 74.6%; in [4] it was 71.2%; in assay [5] it was 79.5%; in [6], 61.2%. For the same compound, the growth in [7] is 78.3%; in assay [8], 48.2%; in [9], 54.8%; in assay [10], 38.6%; in [12], 46.1%; in assay [13], 92.9%. In addition, the growth in [14] was 62.4%; in assay [15], 64.9%; in assay [16], 86.2%; in assay [17], 98.8%.
Regarding `CC(=O)OC(C)C(=O)NCC(C)O` (configuration not stated), the growth in assay [1] is 110%; in assay [2] it was 106%; in assay [3], 82.4%; in assay [4] it was 113%; in assay [5] it was 102%; in assay [6], 108%. Besides, the growth in [7] was 98.2%; in assay [8], 98.9%; in assay [9], 98.1%; in assay [10], 88%; in [12] it was 102%; in assay [13], 104%. In addition, the results for the growth in assay [14], in assay [15] and in [17] were 114%, 107% and 106%, respectively.
With `CCOC(=O)c1c(C)cc(=O)oc1C`, the growth in assay [1] is 125%; in assay [2], 98.6%; in assay [3], 88.9%; in assay [4] it was 121%; in assay [5] it was 104%; in [8], 100%. Moreover, the growth in assay [9] is 101%; in assay [10], 92%; in assay [11], 97.9%; in [12] it was 111%; in [13], 101%; in assay [19], 103%. The growth in assay [14] is 99.2%; in assay [15] it was 121%; in assay [16], 118%; in assay [17] it was 104%.
Regarding `O=C(CO)C(O)C(O)C(O)C(O)CO` (configuration not stated), the growth was 104% and 108% in assay [1]; 99.8% and 97.3% in [2]; 97.8% and 96.6% in assay [3]; 106% and 102% in assay [4]; 110% and 109% in assay [5]; 102% and 101% in assay [6]. The growth in assay [7] was 97.5% and 100%; in assay [8], 103% and 105%; in assay [9], 106% and 95.8%; in assay [10], 103% and 93.9%; in assay [12] it was 108% and 99.9%; in [13], 105% and 109%. In addition, the growth in assay [20] was 108% and 116%; in assay [19], 87.8% and 85.7%; in [14], 106% and 109%; in assay [15] it was 110% and 109%; in assay [17], 106% and 107%.
On to `CCCCCCCCCCNC(=O)CI`, for which the growth in assay [1] is -50.1% (active); in [2], 33.9%; in assay [3], -90.1% (active); in [4], 15.5%; in assay [5], -93.7% (active); in [6], -93.5% (active). The growth in assay [7] was 111%; in [8], -47.1% (active); in assay [9], -28.9% (active); in assay [10], -40.9% (active); in [12], 0.969% (active); in [13], 95.8%. For the same compound, the growth in [19] was 5.75% (active); in assay [14], -67.4% (active); in assay [15], -70.3% (active); in [16], 91.3%; in assay [17], 2.88% (active).
`Nc1ncnc2c1ncn2C1OC(COP(=O)(O)O)C(O)C1O` (configuration not stated): the growth is 113% in assay [18]; 99.9% in [2]; 100% in assay [3]; 122% in [4]; 103% in [5]; 106% in [6]. Also, the growth in [8] was 105%; in assay [9], 109%; in assay [10], 111%; in assay [11] it was 106%; in assay [12], 111%; in assay [13], 108%. For the same compound, the figures for the growth in [19], in assay [15] and in assay [17] were 114%, 124% and 109%, respectively.
